# Reference: publication PMC7862700, “An all-to-all approach to the identification of sequence-specific readers for epigenetic DNA modifications on cytosine”
# What was measured:
# Experiment in all cases: DAPPL (digital affinity profiling via proximity ligation, sequencing); 10 mM Tris-HCl pH 7.5, 50 mM NaCl, 1 mM DTT, 4% glycerol, room temperature, 30 min; GST-TFs on glutathione beads, 16-mer random dsDNA library, 0.1% formaldehyde crosslink after washing; high values mean tight binding
# FEV = biological target: T1, FEV (Homo sapiens, UniProt Q99581 1-238); settings: protein: recombinant; tags: N-terminal GST; dsDNA, one strand shown
# T1 sequence: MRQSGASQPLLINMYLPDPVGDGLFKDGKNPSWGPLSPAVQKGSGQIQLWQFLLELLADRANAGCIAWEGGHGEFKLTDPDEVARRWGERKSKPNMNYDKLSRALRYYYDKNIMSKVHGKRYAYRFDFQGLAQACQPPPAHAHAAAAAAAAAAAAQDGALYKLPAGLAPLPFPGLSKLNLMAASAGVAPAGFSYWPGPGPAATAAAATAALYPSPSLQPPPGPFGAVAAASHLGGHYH
# How it was run: (§1)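 Sequencing on an Illumina NextSeq500 followed washing, crosslinking with 0.1% formaldehyde, proximity ligation (BsaI/T4 ligase, 1 h, 37 °C) and PCR amplification of pools that had been incubated for 30 min at room temperature with 200 nmole of a random double-stranded 16-mer DNA library in Tris/NaCl/DTT/glycerol buffer. Each pool held DNA-barcoded human transcription factors, expressed in yeast as GST fusions and captured on glutathione beads, plus a tag-only sample. Binding signal is a hexamer's read frequency for a factor divided by its frequency in the tag-only sample.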
# ETV5 = ETV5 (Homo sapiens, UniProt P41161 1-510); settings: protein: recombinant; tags: N-terminal GST; dsDNA, one strand shown
# How it was run: as §1
# HSF1 = HSF1 (Homo sapiens, UniProt Q00613 1-529); settings: protein: recombinant; tags: N-terminal GST; chain copies: 3; dsDNA, one strand shown
# How it was run: as §1
# SPIC = biological target: T2, SPIC (Homo sapiens, UniProt Q8N5J4 1-248); settings: protein: recombinant; tags: N-terminal GST; dsDNA, one strand shown
# T2 sequence: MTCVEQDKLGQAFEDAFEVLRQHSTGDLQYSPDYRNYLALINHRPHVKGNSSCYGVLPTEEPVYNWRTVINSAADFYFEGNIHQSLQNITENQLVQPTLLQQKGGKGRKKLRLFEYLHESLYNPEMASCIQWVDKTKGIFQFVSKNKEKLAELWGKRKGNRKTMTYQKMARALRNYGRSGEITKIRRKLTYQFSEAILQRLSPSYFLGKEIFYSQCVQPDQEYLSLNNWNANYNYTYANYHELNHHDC
# How it was run: as §1
# ELF4 = ELF4 (Homo sapiens, UniProt Q99607 1-663); settings: protein: recombinant; tags: N-terminal GST; dsDNA, one strand shown
# How it was run: as §1
# ELK4 = biological target: T3, ELK4 (Homo sapiens, UniProt P28324-2 1-405); settings: protein: recombinant; tags: N-terminal GST; dsDNA, one strand shown
# T3 sequence: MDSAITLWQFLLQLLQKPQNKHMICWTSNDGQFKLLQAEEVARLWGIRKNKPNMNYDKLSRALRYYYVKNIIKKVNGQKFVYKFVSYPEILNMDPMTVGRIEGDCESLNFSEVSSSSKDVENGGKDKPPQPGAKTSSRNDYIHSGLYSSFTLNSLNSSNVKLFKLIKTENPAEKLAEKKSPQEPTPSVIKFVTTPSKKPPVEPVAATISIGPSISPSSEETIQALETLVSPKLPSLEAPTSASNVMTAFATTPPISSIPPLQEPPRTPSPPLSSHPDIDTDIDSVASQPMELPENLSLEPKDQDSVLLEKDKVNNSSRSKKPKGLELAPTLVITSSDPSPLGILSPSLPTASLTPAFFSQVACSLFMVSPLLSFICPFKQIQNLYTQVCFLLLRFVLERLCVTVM
# How it was run: as §1
# ETV2 = biological target: T4, ETV2 (Homo sapiens, UniProt O00321 1-342); settings: protein: recombinant; tags: N-terminal GST; dsDNA, one strand shown
# T4 sequence: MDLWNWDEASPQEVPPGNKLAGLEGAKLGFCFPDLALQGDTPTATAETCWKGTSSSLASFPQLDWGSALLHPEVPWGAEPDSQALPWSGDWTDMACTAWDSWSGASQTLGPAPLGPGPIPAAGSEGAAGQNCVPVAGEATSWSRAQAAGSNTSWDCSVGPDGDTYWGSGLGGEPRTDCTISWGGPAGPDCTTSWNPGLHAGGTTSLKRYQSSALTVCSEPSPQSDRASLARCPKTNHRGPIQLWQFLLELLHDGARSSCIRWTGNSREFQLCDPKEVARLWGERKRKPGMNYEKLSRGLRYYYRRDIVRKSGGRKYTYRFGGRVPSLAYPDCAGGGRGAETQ
# How it was run: as §1
# ELF3 = biological target: T5, ELF3 (Homo sapiens, UniProt P78545 1-371); settings: protein: recombinant; tags: N-terminal GST; dsDNA, one strand shown
# T5 sequence: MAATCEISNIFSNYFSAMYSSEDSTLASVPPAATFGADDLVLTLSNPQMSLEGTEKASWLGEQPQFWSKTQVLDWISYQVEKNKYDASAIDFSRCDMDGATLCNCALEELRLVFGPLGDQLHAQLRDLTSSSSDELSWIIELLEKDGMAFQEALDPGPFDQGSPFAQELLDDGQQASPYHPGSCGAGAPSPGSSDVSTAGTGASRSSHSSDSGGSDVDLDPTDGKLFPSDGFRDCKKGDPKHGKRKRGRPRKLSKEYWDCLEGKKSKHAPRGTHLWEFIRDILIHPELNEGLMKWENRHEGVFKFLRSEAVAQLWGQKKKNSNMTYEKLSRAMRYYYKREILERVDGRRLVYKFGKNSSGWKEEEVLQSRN
# How it was run: as §1
# CRX = CRX (Homo sapiens, UniProt O43186 1-299); settings: protein: recombinant; tags: N-terminal GST; dsDNA, one strand shown
# How it was run: as §1
# Sequence of ELF4 (Q99607 whole entry): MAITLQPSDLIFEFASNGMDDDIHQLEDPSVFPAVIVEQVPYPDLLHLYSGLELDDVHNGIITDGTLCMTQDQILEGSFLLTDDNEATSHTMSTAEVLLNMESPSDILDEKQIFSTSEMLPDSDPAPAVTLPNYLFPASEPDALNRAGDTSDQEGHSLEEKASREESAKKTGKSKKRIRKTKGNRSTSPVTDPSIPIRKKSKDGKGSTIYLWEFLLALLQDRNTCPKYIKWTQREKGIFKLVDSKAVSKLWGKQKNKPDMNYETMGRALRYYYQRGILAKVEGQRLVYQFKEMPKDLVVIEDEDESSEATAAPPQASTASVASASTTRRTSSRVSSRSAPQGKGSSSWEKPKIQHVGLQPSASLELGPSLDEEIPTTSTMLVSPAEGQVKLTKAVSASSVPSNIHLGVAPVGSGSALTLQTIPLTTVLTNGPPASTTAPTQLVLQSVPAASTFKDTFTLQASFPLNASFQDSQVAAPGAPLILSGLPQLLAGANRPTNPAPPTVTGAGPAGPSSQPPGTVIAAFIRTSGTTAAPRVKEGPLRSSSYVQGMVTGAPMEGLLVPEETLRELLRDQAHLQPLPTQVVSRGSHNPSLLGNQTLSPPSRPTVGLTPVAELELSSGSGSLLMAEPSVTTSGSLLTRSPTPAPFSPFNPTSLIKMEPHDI
# Sequence of ETV5 (P41161 whole entry): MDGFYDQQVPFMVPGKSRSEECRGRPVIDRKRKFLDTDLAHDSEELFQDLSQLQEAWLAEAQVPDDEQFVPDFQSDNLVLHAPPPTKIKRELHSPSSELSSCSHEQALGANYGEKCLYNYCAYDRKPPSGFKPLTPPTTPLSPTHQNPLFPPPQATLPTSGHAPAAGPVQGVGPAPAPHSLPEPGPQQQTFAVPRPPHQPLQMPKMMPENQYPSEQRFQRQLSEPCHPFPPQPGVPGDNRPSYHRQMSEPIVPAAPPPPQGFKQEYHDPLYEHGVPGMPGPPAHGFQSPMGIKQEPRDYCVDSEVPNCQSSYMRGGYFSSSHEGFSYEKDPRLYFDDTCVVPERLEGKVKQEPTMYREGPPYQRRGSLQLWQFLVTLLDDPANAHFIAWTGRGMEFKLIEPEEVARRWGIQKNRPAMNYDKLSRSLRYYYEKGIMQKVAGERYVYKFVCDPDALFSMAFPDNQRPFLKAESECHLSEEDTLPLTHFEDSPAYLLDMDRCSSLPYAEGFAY
# Sequence of HSF1 (Q00613 whole entry): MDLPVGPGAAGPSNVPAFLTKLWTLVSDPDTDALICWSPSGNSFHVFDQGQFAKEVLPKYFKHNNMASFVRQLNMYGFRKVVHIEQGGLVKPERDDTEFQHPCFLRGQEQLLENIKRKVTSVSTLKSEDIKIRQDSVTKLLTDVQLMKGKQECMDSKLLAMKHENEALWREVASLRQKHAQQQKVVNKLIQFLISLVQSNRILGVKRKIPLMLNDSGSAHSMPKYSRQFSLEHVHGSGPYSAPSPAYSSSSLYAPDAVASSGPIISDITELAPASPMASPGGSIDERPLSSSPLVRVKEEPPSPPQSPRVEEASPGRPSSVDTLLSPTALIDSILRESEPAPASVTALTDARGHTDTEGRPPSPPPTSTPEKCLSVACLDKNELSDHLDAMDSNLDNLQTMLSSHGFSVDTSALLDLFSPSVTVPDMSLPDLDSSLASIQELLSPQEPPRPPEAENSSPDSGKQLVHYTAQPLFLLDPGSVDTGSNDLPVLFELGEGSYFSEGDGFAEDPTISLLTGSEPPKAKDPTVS
# Sequence of CRX (O43186 whole entry): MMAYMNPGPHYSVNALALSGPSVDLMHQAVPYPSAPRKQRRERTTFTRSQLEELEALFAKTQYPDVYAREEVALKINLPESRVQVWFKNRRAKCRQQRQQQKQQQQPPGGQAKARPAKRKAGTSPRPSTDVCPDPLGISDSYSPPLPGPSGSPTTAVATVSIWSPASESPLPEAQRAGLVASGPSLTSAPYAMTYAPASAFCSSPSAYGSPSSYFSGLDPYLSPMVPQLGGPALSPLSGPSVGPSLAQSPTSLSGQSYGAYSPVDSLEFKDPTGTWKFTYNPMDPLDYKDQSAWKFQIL
sequence,measurement,setting,value
GAACTT,binding signal,FEV,"1.72 fold enrichment (6-mer frequency, TF over GST control)"
same,binding signal,ETV5,"1.66 fold enrichment (6-mer frequency, TF over GST control)"
same,binding signal,HSF1,"2.03 fold enrichment (6-mer frequency, TF over GST control)"
same,binding signal,SPIC,"1.71 fold enrichment (6-mer frequency, TF over GST control)"
same,binding signal,ELF4,"1.52 fold enrichment (6-mer frequency, TF over GST control)"
same,binding signal,ELK4,"1.48 fold enrichment (6-mer frequency, TF over GST control)"
same,binding signal,ETV2,"1.44 fold enrichment (6-mer frequency, TF over GST control)"
same,binding signal,ELF3,"1.5 fold enrichment (6-mer frequency, TF over GST control)"
same,binding signal,CRX,"1.32 fold enrichment (6-mer frequency, TF over GST control)"
